From PubChem BioAssay
A number with no mark means an inactive call. How the calls were made is not given here.

target: Pantothenate synthetase (Mycobacterium tuberculosis (strain ATCC 25618 / H37Rv)) (UniProt P9WIL5); test: Coupled enzyme confirmation of inhibitors against recombinant Mtb PanC (AID 375); conditions: coupled enzyme assay; at 10 µM, stronger effect = higher value;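 further: 0% = full reaction with vehicle and 100% = no enzyme background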
Sequence (P9WIL5 whole entry, looked up): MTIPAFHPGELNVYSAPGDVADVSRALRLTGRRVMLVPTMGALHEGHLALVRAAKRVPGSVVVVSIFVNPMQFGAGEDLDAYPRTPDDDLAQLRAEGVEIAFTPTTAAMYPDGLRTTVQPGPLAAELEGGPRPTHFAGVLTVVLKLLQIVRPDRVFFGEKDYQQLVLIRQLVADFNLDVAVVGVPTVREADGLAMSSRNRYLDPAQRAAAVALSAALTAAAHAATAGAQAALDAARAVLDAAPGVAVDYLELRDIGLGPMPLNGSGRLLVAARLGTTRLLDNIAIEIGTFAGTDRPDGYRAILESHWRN

Compound | inhibition [%]
O=C1CCCC(O)=C1C=Nc1ccc2c(c1)oc1ccccc12 | 3
CCC(=O)N1CCN=C1SCc1ccc(Cl)cc1 | 0
Cc1nc2ccc(C(=O)c3ccccc3)cc2[nH]1 | 0
Clc1ccc(OCCCn2cncn2)cc1Cl | 0
COCCCNC(=O)CCCn1c(=O)c2ccccc2n(CC(=O)Nc2c(C)cccc2C)c1=O | 0
Cc1[nH]nc(N=CC2=C(O)CC(C)(C)CC2=O)c1-c1ccccc1 | 5
CCOC(=O)N1CCN(C(=O)c2ccc(CS(=O)(=O)c3c(Cl)cccc3Cl)o2)CC1 | 0
CCOc1ccccc1NC(=O)N1C2CCCC1CC(NC(=O)C1CC1)C2 (stereo not given) | 6
CCn1c(C)nc2cc(C(=O)OCCC(F)(F)F)ccc21 | 0
CCOC(=O)C1CCN(Cc2ccc(C(=O)OC)cc2)CC1 | 1
CN(C)C(=O)C12CCC(C)(c3nc4ccccc4nc31)C2(C)C (stereo not given) | 4
Cc1cc(NCCN2CCCCC2)n2c(nc3ccccc32)c1C#N | 14
Cc1ccc(NC2=NCC(=O)N2c2ccc3c(c2)OCCO3)c(C)c1 | 7
Cc1ccc2[nH]c(=O)c(CN(Cc3ccc4c(c3)OCO4)Cc3nnnn3Cc3ccco3)cc2c1 | 0
CCCN(Cc1cc2ccc(C)cc2[nH]c1=O)C(=O)c1cccnc1 | 2
Cn1c(CCCNC(=O)c2ccccc2)nc2ccccc21 | 2
CCC(C)OC(=O)n1ccc(C(=O)Nc2nccs2)n1 (stereo not given) | 0
O=C1C2CC=CCC2C(=O)N1c1ccc(Cc2ccncc2)cc1 (stereo not given) | 0
O=C(COc1ccccc1Cl)NCc1ccco1 | 3
CCCSc1nnc2nc3c(nn12)c1ccccc1n3C | 0

Compound | inhibition [%]
CCc1nnc(NC(=O)COC(=O)CN2C(=O)c3ccccc3C2=O)s1 | 0
CCOC(=O)c1cccc(NC(=O)CSc2nnc(C3CCCCC3)n2C)c1 | 2
COc1ccc(NC(=O)c2cc(C3CC3)on2)c(OC)c1 | 0
COc1ccc(Nc2nc(Nc3ccc(OC)cc3)nc(-n3[nH]c(=O)c(C)c3C)n2)cc1 | 0
CCOC(=O)c1cc2c(=O)n3ccccc3nc2n(CC(C)C)c1=NC(=O)c1ccco1 | 0
CCN(CCCNC(=O)CC1Oc2ccc(C)cc2NC1=O)Cc1ccccc1 (stereo not given) | 0
CC1CCC(NC(=O)Cn2ncc3ccccc32)CC1 (stereo not given) | 0
COC(=O)c1ccccc1S(=O)(=O)N(CCCO)Cc1cc2c(C)ccc(C)c2[nH]c1=O | 2
COc1ccc(OC)c(NC(=O)CSc2nc3ccccc3c(=O)n2CCNC(C)=O)c1 | 0
O=C(O)CCn1c(=O)c2ccccc2c2ccccc2c1=O | 1
CCOc1ccc2cc(C#N)c(SCC(=O)N3CCCC3)nc2c1 | 0
Cc1cc(C)c2c(=O)n(CC(=O)NCCCN3CCOCC3)sc2n1 | 1
COc1ccccc1-n1c(=O)c2c3c(sc2n2c(SC(C)C)nnc12)CCC3 | 1
COC(=O)c1cn(-c2ccccc2)nc1C(=O)OC | 2
CN1CCN(Cc2nc3c(c(=O)n(C)c(=O)n3C)n2Cc2ccccc2Cl)CC1 | 0
Cc1ccc(-c2nnn(CC(=O)N(CC3CCCO3)C(C(=O)NC(C)(C)C)c3ccc(F)cc3)n2)o1 (stereo not given) | 6
Cc1ccc2c(c1)c1c(n2CC(O)Cn2c(C)nc3ccccc32)/C(=N\O)CCC1 (stereo not given) | 5
O=C(Nc1ccccc1N1CCOCC1)c1ccc2ccccc2n1 | 0
CC(CN1c2ccccc2Sc2ccccc21)N(C)C (stereo not given) | 0
Cc1ccc(NC(=O)c2cc(S(=O)(=O)N3CCC4(CC3)OCCO4)ccc2F)cc1 | 0
